Assay [1] has as its target Cytochrome P450 3A7 (Homo sapiens) (UniProt P24462). As to the kind of experiment: Cytochrome P450 family 3 subfamily A member 7 (CYP3A7) small molecule antagonists: luciferase biochemical qHTS assay (AID 1963596). Note: nearly all actives have a fitted effect of over 40% in size. Note: potency is the fitted concentration of half-maximal effect. Put shortly:
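Enzyme-substrate mix + cpd (DMSO), 10 min RT; + NADPH regen system, 1 h RT; + luciferin detection reagent, 20 min RT; luminescence read. Proluciferin substrate, P450-Glo format, 1536-well qHTS.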
On the technique in general: In qHTS, concentration-response curves come from the screen itself.

Assay [2] can be described thus: Viability qHTS for spleen associated tyrosine kinase inhibitor (SYKi) naive MV4-11 cells (AID 1963823). Note: nearly all actives have a fitted effect of over 40% in size. Note: potency is the fitted concentration of half-maximal effect. The method in brief:
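Seeding of 500 SYKi-naive MV4-11 cells per well onto pre-dispensed compounds preceded a 72 hr incubation at 37 C. Luminescent CellTiter-Glo signal, read after 10 min at room temperature, reflected viable cells.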

Assay [3] is described as follows: Viability qHTS for spleen associated tyrosine kinase inhibitor (SYKi) drug resistant MV4-11 cells (AID 1963824). Note: nearly all actives have a fitted effect of over 35% in size. Note: potency is the fitted concentration of half-maximal effect. Put shortly:
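SYK inhibitor-resistant MV4-11 AML cells, 500 per well, added to predispensed compounds and incubated 72 hr at 37 C, 5% CO2. Viability measured by CellTiter-Glo luminescence after 10 min at room temperature.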

Assay [4] can be described thus: Cellular viability qHTS for adrenocortical cancer (ACC) cell line SW-13 (AID 1963989).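 For activity (max response): cells grown in serum-free medium with ITS supplement; % is set by controls: 0 for no effect and ±100 for the full control effect.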 Note: nearly all actives have a fitted effect of over 65% in size. Note: potency is the fitted concentration of half-maximal effect. The note with it: SW-13 ACC cells viability, CellTiter-Glo, 48 h; activity (max response): stronger effect = lower value. Put shortly:
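Viability was read as CellTiter-Glo luminescence after 48 h compound treatment (up to 46 uM final) of SW-13 cells grown serum-free; titration curves were fit with a four-parameter logistic model to give IC50 and efficacy.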

A short description of assay [5]: Cellular viability qHTS for adrenocortical cancer (ACC) cell line NCI-H295R (AID 1963990).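 Note: 0% = DMSO only wells and -100% = full killing with cytotoxic reference compound; nearly all actives have a fitted effect of over 60% in size.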 The method in brief:
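CellTiter-Glo ATP luminescence, read 48 h after compound addition, measured viability of NCI-H295R adrenocortical cells grown serum-free with ITS. Final concentrations spanned up to 46 uM. Data normalized to DMSO and doxorubicin, fitted for IC50 and maximal response.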

Assay [6] in a line: Quantitative highthroughput screen to assess conditional lethalithy of NOMO1 cells grown in Human Plasma-Like Medium with dialyzed fetal bovine serum (HPLM+ds) (AID 1963878).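 Note: 100% = DMSO wells and 0% = empty wells on each plate; nearly all actives have a fitted effect of over 35% in size.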 Put shortly: (§1)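 Each medium arm—HPLM with 10% dialyzed FBS, or RPMI1640 with 5 mM glucose and 10% untreated or dialyzed FBS—was screened against an 11-point, 3-fold compound titration for 48 h at 37 °C, with CellTiter-Glo luminescence as endpoint.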

Assay [7] in a line: Quantitative highthroughput screen to assess conditional lethalithy of P12 Ichikawa cells grown in Human Plasma-Like Medium with dialyzed fetal bovine serum (HPLM+ds) (AID 1963879). For Viability: series mostly up to about 46 µM. Note: nearly all actives have a fitted effect of over 35% in size. Note: potency is the fitted concentration of half-maximal effect. The conditions noted are these: Potency: viability. Put shortly: as §1
A short description of assay [8]: Quantitative highthroughput screen to assess conditional lethalithy of SEM cells grown in Human Plasma-Like Medium with dialyzed fetal bovine serum (HPLM+ds) (AID 1963882). Note: series mostly up to about 46 µM; nearly all actives have a fitted effect of over 35% in size. Put shortly: as §1
The nature of assay [9]: Quantitative highthroughput screen to assess conditional lethalithy of P12 Ichikawa cells grown in RPMI1640 with dialyzed fetal bovine serum (RPMI+ds) (AID 1963880). The note with it: Potency: P12-Ichikawa viability. The method in brief:
as §1

Assay [10] in a line: Quantitative highthroughput screen to assess conditional lethalithy of P12 Ichikawa cells grown in RPMI1640 with untreated serum (RPMI+s) (AID 1963881). The conditions noted are these: Potency: viability. Put shortly:
as §1

The nature of assay [11]: Quantitative highthroughput screen to assess conditional lethalithy of SEM cells grown in RPMI1640 with unreated serum (RPMI+s) (AID 1963883). Put shortly: as §1
A short description of assay [12]: Quantitative highthroughput screen to assess conditional lethalithy of SEM cells grown in RPMI1640 with dialyzed fetal bovine serum (RPMI+ds) (AID 1963884). The method in brief:
as §1

Assay [13] in a line: Quantitative highthroughput screen to assess conditional lethalithy of NOMO1 cells grown in RPMI1640 with untreated serum (RPMI+s) (AID 1963876). Put shortly:
as §1

The results in this text go back to PubChem BioAssay (NCATS).

SMILES strings stand for the structures. Values joined by “and” are separate entries in the source; they are usually repeats but may differ in a detail not shown here. Equal entries are not always repeated. Results filed as inconclusive are left out. Some compounds were tested as several samples or in several runs, with calls that do not always agree. Active and inactive are the calls of the source. Calls come from the whole dose curve; as a rule, active = well fitted curve in the direction sought with a large enough effect; inconclusive = small, poorly fitted or top-dose-only effect, or another doubt; inactive = no such curve, though single readings can be large; an effect the other way counts as inactive or inconclusive.

Cytochrome P450 3A7 (Homo sapiens), sequence (P24462 whole entry, looked up): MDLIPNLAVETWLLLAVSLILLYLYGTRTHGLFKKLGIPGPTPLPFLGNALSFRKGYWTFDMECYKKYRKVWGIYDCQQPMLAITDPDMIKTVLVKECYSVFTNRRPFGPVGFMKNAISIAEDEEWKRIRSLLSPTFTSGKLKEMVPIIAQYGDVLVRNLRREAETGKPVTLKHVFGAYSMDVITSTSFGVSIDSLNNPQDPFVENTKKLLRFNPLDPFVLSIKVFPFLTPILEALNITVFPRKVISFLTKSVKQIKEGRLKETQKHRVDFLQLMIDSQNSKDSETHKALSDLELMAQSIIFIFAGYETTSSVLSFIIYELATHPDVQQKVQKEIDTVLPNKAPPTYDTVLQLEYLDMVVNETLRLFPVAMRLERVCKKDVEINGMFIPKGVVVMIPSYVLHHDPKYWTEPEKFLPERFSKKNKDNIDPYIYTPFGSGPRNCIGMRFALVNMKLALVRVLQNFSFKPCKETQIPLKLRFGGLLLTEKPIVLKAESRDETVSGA

On to `CC(Cc1ccccc1)N(C)Cc1ccco1` (centres undefined), for which the Potency entry in assay [1], in [2], in assay [3] and in [5] was “inactive” each time. Besides, the activity (max response) in [4] is -0.53% (inactive).
Take `ClCc1cccc(Cl)c1`: the Potency entry in assay [1], in assay [2], in assay [3] and in assay [5] was “inactive” in each case. In [4], the activity (max response) was 11% (inactive).
In the case of `Cc1ccc(Cl)c(O)c1`, the Potency entry in assay [1], in assay [2] and in [3] was “inactive” throughout. Besides, the activity (max response) in assay [4] is 12.5% (inactive).
Take `O=c1[nH]oc2c1CCNC2`: the Potency entry in assay [1], in assay [2], in [3] and in assay [5] was “inactive” in each case. Further, the activity (max response) in [4] was 5.4% (inactive).
Turning to `CCC1(C2=NCCN2)Cc2ccccc2O1` (centres undefined), the Potency entry in assay [1], in assay [2], in assay [3] and in assay [5] was “inactive” in each case. Moreover, the activity (max response) in assay [4] was 12% (inactive).
On to `C[C@H]1C(=O)O[C@@H]2CCN3CC=C(COC(=O)[C@](C)(O)[C@]1(C)O)[C@H]23`, for which the Potency result in assay [1], in [2] and in assay [3] was “inactive” each time. In addition, the activity (max response) in assay [4] is -4.54% (inactive).
With `Cn1c(CCCC(=O)O)nc2cc(N(CCCl)CCCl)ccc21`, the Potency result in assay [1], in assay [6], in [7], in assay [8] and in assay [5] was “inactive” each time. Also, the Potency result is “inactive and 11.8 µM (active)” in assay [2]; “inactive and 11.8 µM (active)” in [3]. Moreover, the activity (max response) in assay [4] was 2.81% (inactive) and -9.72% (inactive).
In the case of `CN[C@@H](C)[C@H](O)c1ccccc1`, the Potency entry in [1], in assay [2], in assay [3] and in [5] was “inactive” in each case. In assay [4], the activity (max response) is -4.49% (inactive).
Consider `C1CN2CCC1CC2`, for which the Potency result in [1], in assay [2], in assay [3] and in assay [5] was “inactive” in each case. For the same compound, the activity (max response) in assay [4] is 2.77% (inactive).
As for `CCCN(CCC)c1c([N+](=O)[O-])cc(S(N)(=O)=O)cc1[N+](=O)[O-]`, the Potency in assay [1] is 1.12 µM (active); in assay [2], 21.7 µM (active); in assay [3] it was 21.7 µM (active); in assay [4], 7.94 µM (active).
For the compound `CC(C)NCC(O)c1ccc([N+](=O)[O-])cc1` (centres undefined), the Potency entry in assay [1], in [2] and in assay [3] was “inactive” in each case. In assay [4], the activity (max response) was -6.95% (inactive).
With `C[C@@H](N)[C@@H](O)c1ccccc1`, the Potency result in assay [1], in assay [2], in assay [3] and in assay [5] was “inactive” throughout. The activity (max response) in [4] is 3.81% (inactive).
Turning to `O=C(O)CCCCCCNC1c2ccccc2CCc2ccccc21`, the Potency result in [1] and in assay [3] was “inactive” throughout. In assay [2], the Potency is 0.473 µM (active). Also, the activity (max response) in [4] was 1.72% (inactive).
In the case of `CC(C)(N)Cc1ccc(Cl)cc1`, the Potency entry in assay [1], in [2], in assay [3] and in assay [5] was “inactive” each time. Moreover, the activity (max response) in assay [4] is 9.02% (inactive).
As for `C#CCN(C)[C@H](C)Cc1ccccc1`, the Potency entry in assay [1], in assay [2], in assay [3], in assay [6], in assay [9] and in assay [10] was “inactive” each time. The Potency entry in [5] was “inactive”. Besides, the activity (max response) in assay [4] was 4.66% (inactive) and -4.85% (inactive).
As for `O=P1(N(CCCl)CCCl)NCCCO1` (centres undefined), the Potency result in [1], in assay [2], in assay [3], in assay [6] and in assay [5] was “inactive” each time. For the same compound, the Potency in assay [7] was 10.5 µM (active); in [11] it was 8.33 µM (active); in [12] it was 9.35 µM (active).
For `CSCC[C@@H](NC(=O)[C@@H](Cc1ccccc1)NC(=O)CNC(=O)CNC(=O)[C@@H](N)Cc1ccc(O)cc1)C(=O)O`, the Potency entry in assay [1], in [2], in assay [3], in assay [6], in assay [7] and in [9] was “inactive” each time. Moreover, the Potency result in assay [5] is “inactive”. In addition, the activity (max response) in assay [4] was 3.41% (inactive).
As for `CNC(C)(C)Cc1ccccc1`, the Potency entry in assay [1], in assay [2], in assay [3] and in assay [5] was “inactive” throughout. The activity (max response) in assay [4] was -4.09% (inactive).
Turning to `O=C(O)C(Cl)Cl`, the Potency entry in assay [1], in [2] and in assay [3] was “inactive” throughout. Besides, in assay [4], the activity (max response) is 11.1% (inactive).
With `CC(=O)C1CCOC1=O` (centres undefined), the Potency result in assay [1], in [2], in [3] and in assay [5] was “inactive” throughout. Also, in assay [4], the activity (max response) was 9.4% (inactive).
Regarding `c1ccc(C2CC2)c(OCC2=NCCN2)c1`, the Potency result in [1], in assay [2], in [3] and in assay [5] was “inactive” throughout. For the same compound, the activity (max response) in assay [4] is -5.68% (inactive).
With `COC(=O)C(Cl)C(=O)OC`, the Potency entry in [1], in [2], in [3] and in [5] was “inactive” throughout. Also, the activity (max response) in [4] was -3.15% (inactive).
Regarding `O=C(O)COc1ccccc1`, the Potency entry in assay [1], in assay [2], in assay [3] and in assay [5] was “inactive” in each case. Besides, the activity (max response) in assay [4] is 18.4% (inactive).
Regarding `CC1NCCOC1c1ccccc1` (centres undefined), the Potency entry in assay [1], in assay [2], in assay [3] and in [5] was “inactive” in each case. In assay [4], the activity (max response) is -0.553% (inactive).
Regarding `CCN(C(C)=O)c1cccc(-c2ccnc3c(C#N)cnn23)c1`, the Potency result in assay [1], in assay [2], in assay [3] and in [5] was “inactive” in each case. Moreover, the activity (max response) in [4] is -7.67% (inactive).
As to `CN1CCN(C(=O)O[C@H]2c3nccnc3C(=O)N2c2ccc(Cl)cn2)CC1`, the Potency result in assay [1], in [2], in assay [13], in [6], in assay [7] and in [9] was “inactive” each time. Moreover, in assay [5], the Potency entry was “inactive”. Moreover, the activity (max response) in [4] is 9.33% (inactive).
Regarding `O=C(CCCCl)c1ccc(F)cc1`, the Potency result in assay [1], in assay [2], in [3] and in [5] was “inactive” throughout. Further, the activity (max response) in assay [4] is 6.97% (inactive).
